Test results as given in PubChem BioAssay (Tox21).
Results filed as inconclusive are left out. A call without a number means that no potency is given here. The source made the active and inactive calls. Calls follow the shape of the full dose curve.

assay: G protein-coupled receptor (GPCR) small molecule agonists, calcium flux assay: HEK293 wild type cell line counter screen (AID 1920065); conditions: HEK293 WT calcium flux, fluorescence, agonist mode; series mostly up to 57.6 µM
How it was run: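 Tox21 10K compounds, 15 concentrations each in triplicate, pin-transferred in DMSO onto dye-loaded cells; kinetic read at 480/540 nm for 3 min, 1 s intervals.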

Structure (SMILES) | outcome | activation
COc1ccc(C(=O)c2ccc(OC)cc2O)c(O)c1 | inactive | 
CC(C)c1ccc(C(=O)N=C(N)N)cc1S(C)(=O)=O | inactive | 
Cc1ccc(N(CC2=NCCN2)c2cccc(O)c2)cc1 | inactive | 
CCC(C(=O)OCCN(CC)CC)c1ccccc1 (stereo not given) | inactive | 
Cc1cccc(C(C)(C)C)c1O | inactive | 
Cc1cn[nH]c1 | inactive | 
CCCCCCCCCCCCCCCCCCOS(=O)(=O)O | inactive | 
CCCCCCCCCCCCOC(=O)c1ccc(O)cc1 | inactive | 
Cc1ccc2c(Cl)cc(Cl)c(O)c2n1 | inactive | 
COc1ccc(CN(CCN(C)C)c2ncccn2)cc1 | inactive | 
O=C1C(CCS(=O)c2ccccc2)C(=O)N(c2ccccc2)N1c1ccccc1 (stereo not given) | inactive | 
C/C(=N/NC(=O)c1ccncc1)C(=O)O | inactive | 
O=C1Nc2cc(Cl)ccc2Oc2ccccc21 | inactive | 
Clc1ccc2c(c1)CCc1cccnc1C2=C1CCNCC1 | inactive | 
CC(C)(O)c1ccc(CNC(=O)c2cccnc2Oc2ccc(F)cc2)cc1 | inactive | 
COc1ccc2c(c1)C(=O)N(CCc1ccc(S(=O)(=O)NC(=O)NC3CCCCC3)cc1)C(=O)C2(C)C | inactive | 
CCCCCCCCN(C)CCCCCCCC | inactive | 
CC(C)(C)C(=O)O | inactive | 
OCCCCC(O)CO (stereo not given) | inactive | 
Cc1ccc(-n2[nH]c(C)c(N=Nc3cccc(-c4cccc(C(=O)O)c4)c3O)c2=O)cc1C | inactive | 
COc1ccc(/C=C/S(=O)(=O)NC(=O)c2ccc(C)cc2Cl)cc1 | inactive | 
O=C=NCc1cccc(CN=C=O)c1 |  | 0.869% [at 11.8 µM] (inactive)
Cc1nc2ccccc2n1Cc1ccc(Cl)cc1 | inactive | 
CCC(CO)(CO)COCC(CC)(CO)CO | inactive | 
C[N+]1(CC2COC(c3ccccc3)(C3CCCCC3)O2)CCCCC1 (stereo not given) | inactive | 
Nc1ccccc1O | inactive | 
C=CC(=O)OCCOCCOC(=O)C=C | inactive | 
OCC(CO)(CO)COCC(CO)(CO)CO | inactive | 

assay: p53 small molecule agonists, cell-based qHTS assay with human liver microsomes (AID 1963577); conditions: HCT-116 p53RE-bla with human liver microsomes, ratio, 16 h; series mostly up to 66 µM;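 also: p53 response element beta-lactamase reporter cells with liver microsomes plus NADPH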
How it was run: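 With metabolic activation: human liver microsomes (0.5 mg/mL final) plus NADPH (0.5 mg/mL final) added alongside compounds to p53RE-bla cells; 16 h 37 C exposure; beta-lactamase read by LiveBLAzer fluorescence.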

Structure (SMILES) | Potency | activation
CCC(C(=O)OCCN(CC)CC)c1ccccc1 (stereo not given) | inactive | 
COC(=O)c1cccc(Cl)c1 | inactive | 
Cc1cccc(C(C)(C)C)c1O | inactive | 
Cc1cn[nH]c1 | inactive | 
CCCCCCCCCCCCCCCCCCOS(=O)(=O)O | inactive | 
C[Si](C)(CCCN)O[Si](C)(C)CCCN | inactive | 
CCCCCCCCCCCCOC(=O)c1ccc(O)cc1 | inactive | 
O=C1N(c2ccccc2)c2ccccc2C1(Cc1ccncc1)Cc1ccncc1 | inactive | 
CCC(C=O)CC | inactive | 
Cc1ccc2c(Cl)cc(Cl)c(O)c2n1 | inactive | 
COc1ccc(CN(CCN(C)C)c2ncccn2)cc1 | inactive | 
CCN1CCCC1CN (stereo not given) | inactive | 
O=C1Nc2cc(Cl)ccc2Oc2ccccc21 | inactive | 
Clc1ccc2c(c1)CCc1cccnc1C2=C1CCNCC1 | inactive | 
CCC(=O)c1c(O)cc(O)cc1O | inactive | 
CC(C)(O)c1ccc(CNC(=O)c2cccnc2Oc2ccc(F)cc2)cc1 | inactive | 

Structure (SMILES) | Potency | activation
COc1ccc2c(c1)C(=O)N(CCc1ccc(S(=O)(=O)NC(=O)NC3CCCCC3)cc1)C(=O)C2(C)C | inactive | 
CCCCCCCCN(C)CCCCCCCC | inactive | 
CC(C)(C)C(=O)O | inactive | 
OCCCCC(O)CO (stereo not given) | inactive | 
Cc1ccc(-n2[nH]c(C)c(N=Nc3cccc(-c4cccc(C(=O)O)c4)c3O)c2=O)cc1C | inactive | 
C=Cc1ccccc1C=C | inactive | 
COc1ccc(/C=C/S(=O)(=O)NC(=O)c2ccc(C)cc2Cl)cc1 | inactive | 
O=C=NCc1cccc(CN=C=O)c1 |  | -0.418% [at 13.5 µM] (inactive)
Cc1cc(S(=O)(=O)O)c(N)cc1Cl | inactive | 
O=Cc1ccc(F)c(Br)c1 | inactive | 
CCC(CO)(CO)COCC(CC)(CO)CO | inactive | 
CC(C)OC(=O)c1ccccc1 | inactive | 
C[N+]1(CC2COC(c3ccccc3)(C3CCCCC3)O2)CCCCC1 (stereo not given) | inactive | 
Nc1ccccc1O | inactive | 
C=CC(=O)OCCOCCOC(=O)C=C | inactive | 
OCC(CO)(CO)COCC(CO)(CO)CO | inactive | 

assay: p53 small molecule agonists, cell-based qHTS assay with rat liver microsomes (AID 1963578); conditions: HCT-116 p53RE-bla, beta-lactamase ratio, 16 h; series mostly up to 66 µM
How it was run: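 Metabolic activation by rat liver microsomes and NADPH, each 0.5 mg/mL final, added right after compounds to p53RE-bla reporter cells (4,000/well, plated 5 h earlier). 16 h at 37 C, then LiveBLAzer substrate for 2 h at room temperature in the dark; fluorescence read-out.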

Structure (SMILES) | Potency
COc1ccc(C(=O)c2ccc(OC)cc2O)c(O)c1 | inactive
CC(C)c1ccc(C(=O)N=C(N)N)cc1S(C)(=O)=O | inactive
Cc1ccc(N(CC2=NCCN2)c2cccc(O)c2)cc1 | inactive
COC(=O)c1cccc(Cl)c1 | inactive
Cc1cn[nH]c1 | inactive
CCCCCCCCCCCCCCCCCCOS(=O)(=O)O | inactive
C[Si](C)(CCCN)O[Si](C)(C)CCCN | inactive
CCCCCCCCCCCCOC(=O)c1ccc(O)cc1 | inactive
O=C1N(c2ccccc2)c2ccccc2C1(Cc1ccncc1)Cc1ccncc1 | inactive
CCC(C=O)CC | inactive
Cc1ccc2c(Cl)cc(Cl)c(O)c2n1 | inactive
COc1ccc(CN(CCN(C)C)c2ncccn2)cc1 | inactive
CCN1CCCC1CN (stereo not given) | inactive
O=C1C(CCS(=O)c2ccccc2)C(=O)N(c2ccccc2)N1c1ccccc1 (stereo not given) | inactive
C/C(=N/NC(=O)c1ccncc1)C(=O)O | inactive
O=C1Nc2cc(Cl)ccc2Oc2ccccc21 | inactive
CCC(=O)c1c(O)cc(O)cc1O | inactive
COc1ccc2c(c1)C(=O)N(CCc1ccc(S(=O)(=O)NC(=O)NC3CCCCC3)cc1)C(=O)C2(C)C | inactive
OCCCCC(O)CO (stereo not given) | inactive
Cc1ccc(-n2[nH]c(C)c(N=Nc3cccc(-c4cccc(C(=O)O)c4)c3O)c2=O)cc1C | inactive
C=Cc1ccccc1C=C | inactive
Cc1cc(S(=O)(=O)O)c(N)cc1Cl | inactive
Nc1ccc(S(=O)(=O)Nc2ccccc2)cc1 | inactive
O=Cc1ccc(F)c(Br)c1 | inactive
Cc1nc2ccccc2n1Cc1ccc(Cl)cc1 | inactive
CCC(CO)(CO)COCC(CC)(CO)CO | inactive
CC(C)OC(=O)c1ccccc1 | inactive
C[N+]1(CC2COC(c3ccccc3)(C3CCCCC3)O2)CCCCC1 (stereo not given) | inactive
Nc1ccccc1O | inactive
C=CC(=O)OCCOCCOC(=O)C=C | inactive
